SMILES strings stand for the structures. Hit rate of the full screen: of about 330,000 compounds, about 5,800 (1.8%) were called active. The sample holds actives, similar compounds and a random draw of the others, so the mix is not that of the screen.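 How the source made its calls: active means inhibition above about 50% at the single tested dose (limit read from the data); inactive means the rest.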

This passage reports inhibition results from PubChem BioAssay AID2599 (Sanford-Burnham Center for Chemical Genomics, 2010).

For this assay, the target named is Sentrin-specific protease 6 (Homo sapiens) (UniProt Q9GZR1). As to the kind of experiment: inhibition of human SENP6 catalytic domain – biochemical, luminescence, uHTS, primary screen (AID 2599).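 Further: plate controls were DMSO wells with enzyme for no effect and DMSO wells lacking enzyme for full effect.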 To be noted: Recombinant SENP6 catalytic domain, aminoluciferin luminescence; at 10 µM; hits give high values.
Chain of Sentrin-specific protease 6 (Homo sapiens) (Q9GZR1 628-1112 limits assumed): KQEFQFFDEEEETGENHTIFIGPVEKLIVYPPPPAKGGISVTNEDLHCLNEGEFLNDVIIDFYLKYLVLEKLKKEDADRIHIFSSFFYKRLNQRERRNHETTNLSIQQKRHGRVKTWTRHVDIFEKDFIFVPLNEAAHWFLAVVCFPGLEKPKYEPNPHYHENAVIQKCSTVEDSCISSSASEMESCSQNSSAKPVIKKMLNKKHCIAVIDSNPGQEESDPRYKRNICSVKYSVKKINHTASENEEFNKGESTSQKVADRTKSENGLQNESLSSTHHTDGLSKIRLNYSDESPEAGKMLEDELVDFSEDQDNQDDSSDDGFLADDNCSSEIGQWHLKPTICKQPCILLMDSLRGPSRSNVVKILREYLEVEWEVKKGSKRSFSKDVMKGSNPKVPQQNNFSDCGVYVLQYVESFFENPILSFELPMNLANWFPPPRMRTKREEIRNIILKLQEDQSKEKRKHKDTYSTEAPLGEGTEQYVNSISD
Take `Nc1c(C(=O)OCC(=O)Nc2ccc(OC(F)F)cc2)[nH]c(=O)[nH]c1=O`: the inhibition was 4.9% (inactive).

Take `COc1ccc(C(=O)COC(=O)c2ccc([N+](=O)[O-])s2)cc1OC`: the inhibition was 38.4% (inactive).

For the compound `Cc1ccc(S(=O)(=O)N(C)CC(=O)OCC(=O)N2CC(=O)Nc3ccccc32)cc1`, the inhibition was -8.14% (inactive). Regarding `CC1(C)CC(=O)C2=C(C1)NCN(CCCN1CCOCC1)C2`, the inhibition is 1.73% (inactive).

Take `CCN(CC)S(=O)(=O)c1ccc(N2CC(C(=O)NCc3cccnc3)CC2=O)cc1` (stereo unspecified): the inhibition was -2.04% (inactive).

Take `O=C1/C(=C/c2cccs2)CCc2ccccc21`: the inhibition was 94.5% (active). With `COc1cc(SC)ccc1C(=O)Nc1cc(C)ccn1`, the inhibition is 62.6% (active). `O=C(Nc1nc2ccc([N+](=O)[O-])cc2s1)c1ccncc1`: the inhibition was 91.5% (active). As to `Cc1cc(C)c(NC(=O)CN2CCOCCOCCOCCOCC2)c(C)c1`, the inhibition was -4.6% (inactive). In the case of `O=C(CSc1nc2[nH]ncc2c(=O)[nH]1)Nc1ccc(F)cc1`, the inhibition was -4.08% (inactive).

As for `COc1ccc(CCNC(=O)CS(=O)(=O)Cc2nc(-c3ccc(C)cc3)oc2C)cc1OC`, the inhibition was 8.83% (inactive).

Turning to `CCn1c(NC(=O)c2nn(C)cc2Br)nc2ccccc21`, the inhibition was -7.2% (inactive). As for `CC(C)c1nc(SCC(=O)NC(=O)NC(C)(C)C)n[nH]1`, the figure is -25.6% (inactive); as for `O=C(NCC1CCCO1)c1ccc(S(=O)(=O)Nc2ccc(F)cc2)cc1` (stereo unspecified), -0.148% (inactive); as for `COc1cc(C#Cc2ccc3cc(CCCO)oc(=O)c3c2)cc(OC)c1`, 74% (active).

With `Cc1cccc(NC(=O)C2CCCN(C(=O)NCc3ccccc3)C2)c1C` (stereo unspecified), the inhibition was 8.32% (inactive). As for `CCCn1nnnc1NCc1ccc(CC)cc1`, the inhibition was -6.18% (inactive). Turning to `O=C(Nc1ccc2c(c1)OCCO2)C1CCCC1`, the inhibition was 15.1% (inactive). On to `CCOC(=O)c1cc(C)sc1NC(=O)C1CCC1`, for which the inhibition is -29.2% (inactive). The result for `O=C(NC1CC1)c1ccc(-c2ccccc2)cc1` reads -15.5% (inactive); that for `COc1ccc(C(=O)Nc2ccc(F)cc2F)cc1`, 76.1% (active); that for `CSc1ccc(/C=N\NC(=O)CC(=O)NC(C)C)cc1`, -5.21% (inactive). For the compound `CCCc1nc2ccccc2c(=O)n1/N=C/c1ccc(O)c(O)c1`, the inhibition is -27.3% (inactive). As for `S=c1[nH]nc(-c2cc(-c3ccsc3)n[nH]2)n1-c1ccccc1`, the figure is -13.8% (inactive); as for `CCOc1ccc(CN2CCN(Cc3ccc4cc(F)ccc4n3)CC2CCO)cc1` (stereo unspecified), 9.04% (inactive).

With `COC(=O)c1sc(NC(=S)NC(=O)c2ccc(C)cc2)nc1C`, the inhibition is -20% (inactive). As for `CC(C)Oc1ccc(CN2CCC(n3nccc3NC(=O)c3cccnc3)CC2)cc1`, the figure is 0.591% (inactive); as for `Cc1ccc(-c2cn3cc(C)ccc3n2)cc1`, 65.4% (active); as for `CCc1nc2sc3c(Cl)ncnc3c2c2c1CCCC2`, -2.17% (inactive). The result for `O=C(NC(=S)Nc1ccc(Br)cc1F)C1CCCCC1` reads -12.9% (inactive). With `CC1CCC(CN2CCN=C2N(C)C)CC1` (stereo unspecified), the inhibition is -19.7% (inactive). The result for `O=C(NCCN1CCCC(O)C1)c1cc(COc2c(F)cccc2F)on1` (stereo unspecified) reads 4.9% (inactive); that for `Cc1ccc(NC(=O)C2CC2)cc1S(=O)(=O)N1CCOCC1`, -10.6% (inactive); that for `C/C(=C\C(=O)c1ccccc1)Nc1cccc(O)c1`, 57.9% (active). As to `O=C(N/N=C/c1ccsc1)c1cc(O)cc(O)c1`, the inhibition was 3.66% (inactive).

Turning to `S=c1[nH]nc(-c2cc(-c3ccccc3)n[nH]2)n1/N=C/c1c2ccccc2cc2ccccc12`, the inhibition is -3.75% (inactive). The result for `CCC(=O)Nc1nnc(S(=O)(=O)N2CCCc3ccccc32)s1` reads -3.06% (inactive); that for `COC(=O)c1scc(C)c1NC(=O)CSc1ccc(Cl)cc1`, -3.94% (inactive). As for `Brc1ccc(-c2nnc(-c3ccccc3)o2)o1`, the inhibition was 67.5% (active).

In the case of `COc1ccc(S(=O)(=O)N2CCOC23CCN(S(=O)(=O)c2ccc([N+](=O)[O-])cc2)CC3)cc1`, the inhibition was -0.227% (inactive). With `O=S(=O)(Nc1ccc(O)c2ccccc12)c1ccc(OC(F)(F)F)cc1`, the inhibition is 74.9% (active). The result for `CC1CN(C(=S)SCC(=O)c2ccccc2)CC(C)O1` (stereo unspecified) reads -20.8% (inactive); that for `COc1ccc([N+](=O)[O-])cc1NC(=O)CCc1ccccc1`, -1.66% (inactive). The result for `COc1c(C=O)c(CCN(C)C(=O)c2ccc(F)cc2)cc2c1OCO2` reads -13.8% (inactive). As for `COc1ccc(C(=O)Nc2cccc(NC(=O)c3ccc(OC)cc3OC)n2)c(OC)c1`, the inhibition was -18% (inactive). The result for `O=C(Nc1ccc2c(c1)CCC2)c1cccc(S(=O)(=O)N2CCN(c3ccc(F)cc3)CC2)c1` reads -2.68% (inactive). As for `Cc1nn(C)c(C)c1S(=O)(=O)N1CCC(CO)(Cc2ccc(Cl)cc2)CC1`, the figure is -8.17% (inactive); as for `Cc1cc(C)nc(NC(=O)c2cccc([N+](=O)[O-])c2)c1`, -34.1% (inactive); as for `CCCN1C(=O)C(Cc2nc3ccccc3c(=O)n2-c2ccccc2)c2cc(C)ccc21` (stereo unspecified), -13.2% (inactive). As for `Brc1ccccc1C1Nc2cccc3cccc(c23)N1`, the figure is 51.7% (active). For `CC(=O)c1c(C)[nH]c(C(=O)OCC(=O)NCCC(C)C)c1C`, the inhibition is -9.8% (inactive).

Take `COc1cc(SC)ccc1C(=O)Nc1nc(C)cs1`: the inhibition was 97.3% (active). As for `C/C(=N\Nc1ncc(Cl)cc1Cl)c1cccs1`, the figure is 6.67% (inactive); as for `Cc1ccc(S(=O)(=O)/N=C(\CN2CCOCC2)N2CCOCC2)cc1`, 12.4% (inactive); as for `COc1c(Cl)cc(C(=O)Nc2ccc(Cl)cn2)cc1Cl`, 23.4% (inactive). With `C/C(=N/NC(=O)CCc1ccccc1)c1ccco1`, the inhibition was 12.1% (inactive).

For the compound `CCN(CC)CCn1c(/N=C/c2cc(Br)ccc2O)nc2ccccc21`, the inhibition was 5.27% (inactive). As for `O=C(CN1CCCSc2ccccc21)N1CCN(S(=O)(=O)c2cccc(F)c2)CC1`, the inhibition is -22.3% (inactive). With `Cc1ccc(-c2nc(-c3cccnc3)sc2CC(=O)Nc2ccc(C)c(Cl)c2)cc1`, the inhibition is -22% (inactive).

`O=C(NNS(=O)(=O)c1ccc(F)cc1)C1CCCCC1`: the inhibition is -3.19% (inactive). The result for `COc1ccc(-c2noc(CNC(=O)C(C)Oc3ccccc3)n2)cc1` (stereo unspecified) reads -14.5% (inactive). `Cc1ccc(C(=O)NNC(=O)c2ccc3c(c2)OCCO3)cc1`: the inhibition was 16.5% (inactive). With `COc1cc(NC(=O)c2ccc3c(c2)OCO3)ccc1NC(=O)c1cccs1`, the inhibition is -45.6% (inactive). As for `O=C(COC(=O)c1ccccn1)NNC(=O)c1ccc([N+](=O)[O-])cc1`, the figure is -1.82% (inactive); as for `O=C(O)CS/C(=C\c1ccc(F)cc1)c1nc2ccccc2s1`, -11.1% (inactive); as for `C/C(=N\NC(=O)CC(C)C)c1c(C(F)(F)F)[nH]n(-c2nc3ccccc3s2)c1=O`, 98% (active). For `CC1(C)C=C2[C@H]3CC[C@@H]4[C@@]5(C)CCC(=O)C(C)(C)[C@@H]5CC[C@@]4(C)[C@]3(C)CC[C@@]2(C(=O)O)CC1`, the inhibition was 12.4% (inactive). The result for `CC(C)n1c(COc2ccccc2)nc2ccccc21` reads -4.84% (inactive); that for `O=C(c1ccc(S(=O)(=O)c2ccccc2)cc1)N1CCCCCC1`, -8.79% (inactive); that for `O=C(O)c1cc(Cl)c(Cl)cc1C(=O)Nc1cccc2ncccc12`, 57% (active). On to `CCN(C(=O)CSc1cccc[n+]1[O-])c1ccccc1`, for which the inhibition is -15.1% (inactive). For `O=C(Nc1cccc2ccccc12)c1onc2c1CCCC2`, the inhibition was 84% (active). Turning to `CCOc1ncccc1C(=O)N(C)CC(=O)Nc1ccc(F)cc1`, the inhibition is -13.5% (inactive). In the case of `O=C(NCc1ccccc1CN1CCCC1)c1cccc(S(=O)(=O)Nc2ccc(F)cc2)c1`, the inhibition was 18.3% (inactive). With `CC(C)=C(NC(=O)c1ccccc1)C(=O)N/N=C(\C)c1ccccc1O`, the inhibition was -21.8% (inactive).

As for `O=S(=O)(c1cnccc1N1CCN(/N=C/c2ccc(Br)cc2)CC1)N1CCCCC1`, the inhibition is -13.3% (inactive). The result for `CCn1c(=O)cc(SCC(=O)NCCC2=CCCCC2)c2ccccc21` reads -1.94% (inactive). The result for `CC(OC(=O)c1ccc2ccccc2n1)C(=O)c1ccccc1` (stereo unspecified) reads 65.8% (active); that for `CCOc1ccc(CN2CCN(CCCc3ccccc3)C(CCO)C2)cc1` (stereo unspecified), 9.84% (inactive); that for `NC(=O)Cc1nc2scc(-c3ccc(Cl)cc3)c2c(=O)[nH]1`, -10.5% (inactive). Consider `COc1ccc(CCNC(=O)COC(=O)Cc2ccccc2F)cc1`, for which the inhibition is 0.819% (inactive). The result for `CCOc1cnc(C(=O)NNC(=O)c2ccccc2Br)o1` reads -9.25% (inactive); that for `CC(=O)Nc1cccc(-c2csc(Nc3cccc(C)n3)n2)c1`, 91.9% (active); that for `COc1cccc(NC(=O)Cn2cnc3sc(C)c(S(=O)(=O)N4CCN(C)CC4)c3c2=O)c1`, 10.7% (inactive). For `COc1cccc(N2CC(NC(=O)c3ccc4ccccc4c3)CC2=O)c1` (stereo unspecified), the inhibition was -9.84% (inactive). As for `Cc1ccc(C)c(S(=O)(=O)N2CCN(C(=O)Nc3ccccc3)CC2)c1`, the figure is -12.7% (inactive). Take `COc1ccc(OC)c(/C=C/C(=O)c2ccc3c(c2)OCO3)c1`: the inhibition was -8.22% (inactive).

For the compound `COc1cc(/C=N/Nc2nc3ccccc3s2)ccc1O`, the inhibition was 85.4% (active). As for `CCc1ccc(NC(=O)COC(=O)c2cccs2)cc1`, the figure is 8.32% (inactive).

For the compound `CCOC(=O)c1ccc(CS(=O)c2ccc(Cl)cc2)o1` (stereo unspecified), the inhibition was -6.19% (inactive). As for `CCOC(=O)Cc1ncccc1C(=O)Nc1ccc(OC)cc1`, the figure is 10.7% (inactive); as for `Cc1ccc(/C=N/NC(=O)c2sccc2OCc2ccc(F)cc2)cc1`, -36.4% (inactive); as for `O=C(Nc1nnc(CCOCCOCCc2nnc(NC(=O)c3ccco3)s2)s1)c1ccco1`, 14.7% (inactive). As to `CCOc1ccc2nc(C(=O)N3CCCC(C)C3)sc2c1` (stereo unspecified), the inhibition was 70.8% (active). The result for `O=C(COc1ccc(Cl)cc1)NCc1nnc(SCC(=O)NCC2CCCO2)o1` (stereo unspecified) reads -1.58% (inactive). For `COc1cc(SC)ccc1C(=O)N(Cc1ccccc1)c1ccccc1`, the inhibition is -10.9% (inactive).
